Data published in PubChem BioAssay AID2685 (National Center for Advancing Translational Sciences (NCATS), 2010).
Screen size: about 320,000 compounds; about 2,100 (0.66%) were called active. About 53% were inconclusive and are not listed. Calls follow the shape of the dose curve; as a rule, active = well fitted inhibition curve with a large enough effect in the signal ratio, with a control signal flat (not every such curve was filed as active); inconclusive = small, poorly fitted or top-dose-only effect, or effect the other way, or a change in a side signal; inactive = flat fitted curve, though single readings scatter; the % refers to the signal ratio. For the sample, actives were picked, then their nearest neighbours and some compounds at random.

Assay: qHTS Assay for Lipid Storage Modulators in Drosophila S3 Cells;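 as to cell number change: cells counted by Cell Tracker Red CMTPX staining in the red channel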; as to lipid storage change, negative = inhibition: % is scaled to controls: 0 for no effect and ±100 for the full control effect
Conditions: BODIPY lipid droplet fluorescence, 18-24 h, cells fed with added oleic acid; cell number change: measured here: cell count max response; series mostly up to 46.1 µM; lipid storage change, negative = inhibition: at the top concentration
In short: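 Drosophila S3 cells loaded with oleic acid (400 uM, as added) and compounds at several concentrations; lipid droplets imaged by 488-nm laser-scanning cytometry, 500–530 nm intensity and object ratio to cell channel. Percent activity normalized to 20 uM Triacsin C.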
Potency is read from the fitted curve at half-maximal effect.

Compound	lipid storage change, negative = inhibition	cell number change	Potency	outcome
CCOc1ccccc1CNCc1ccc(C(=O)O)cc1	16% (inactive)	10.5%		
O=C(CN1CCCC1)N1c2ccccc2C=Cc2ccccc21	8.55% (inactive)	-13.2%		
CCCc1ccc2oc(C(=O)N3CCC(O)CC3)c(C)c2c1	-13.7% (inactive)	4.78%		
Cc1ccc(C23CC4CC(CC(C(=O)OCC(=O)N(C)C)(C4)C2)C3)cc1	7.97% (inactive)	4.17%		
Cc1ccc(S(=O)(=O)N2CCOC2CNC(=O)C(=O)NCCCN2CCOCC2)cc1 (configuration not stated)		-5.14%		inactive [at 0.369 µM]
O=S(=O)(Nc1ccc(OC(F)F)cc1)c1ccc(-c2ccon2)s1	11.5% (inactive)	-0.692%		
Cc1sc(NC(=O)c2ccco2)c(C(c2cccnc2)N2CCCC2)c1C (configuration not stated)	-15.8% (inactive)	-20.2%		
COc1ccc(C=O)cc1Oc1nc(Cl)ncc1F	21.6% (inactive)	5.61%		
CC(C)C(OC(=O)c1ccco1)C(=O)NC1CCCCC1 (configuration not stated)	4.26% (inactive)	10.7%		
CCc1ccc(/C=C(\C)C(=O)c2c(C)cc(C)[nH]c2=O)cc1	3.7% (inactive)	-0.605%		
CCc1ncc(CN2CCCC(C(=O)Nc3cccc(-c4ccc(F)cc4)c3)C2)cn1 (configuration not stated)		-24.6%	20.6 µM (active)	
CCOC(=O)CSc1nnc(-c2ccc3ncccc3c2)n1C	19.8% (inactive)	-5.02%		
COc1ccc(/C=C2/N=C(SC3CCOC3=O)N(c3cccc(OC)c3)C2=O)cc1 (configuration not stated)	-2.83% (inactive)	-7.72%		
CC(=O)Nc1sc(NC(=O)c2ccc([N+](=O)[O-])cc2)nc1-c1cccs1	-6.26% (inactive)	7.62%		
CCN1C(=O)[C@H]2[C@@H](c3ccc(-c4ccccc4)cc3)N[C@@](CC(C)C)(C(=O)OC)[C@H]2C1=O	7.26% (inactive)	7.59%		
CCN1CCN(C(CNS(=O)(=O)c2ccc(Br)cc2)c2cccnc2)CC1 (configuration not stated)	7.69% (inactive)	-9.83%		
COc1ccccc1OCC(=O)Nc1ccccc1C(=O)N1CCCCC1	-14.5% (inactive)			
O=C(CSc1nc(-c2ccc(F)cc2)nc2c1Cc1ccccc1O2)Nc1ccc(C(=O)O)cc1	4.47% (inactive)	-7.56%		
CN1CCN(NC(=O)c2cc(-c3ccccn3)nc3ccccc23)CC1	6.1% (inactive)	28.4%		
Cc1cc(=O)oc2cc(OC(C)C(=O)Nc3ccc(N4CCOCC4)cc3)ccc12 (configuration not stated)	20.2% (inactive)			
C[C@H](NC(=O)CCCOc1ccc(Cl)cc1Cl)c1nnc2ccccn12		5.34%	18.4 µM (active)	
COC(=O)CN1C(=O)NC2(CCCc3ccccc32)C1=O (configuration not stated)	-10.4% (inactive)	1.11%		
Cc1cc(C(=O)Nc2c(C)nn(Cc3ccc(Cl)cc3)c2C)no1	-9.5% (inactive)	-17.6%		

Compound	lipid storage change, negative = inhibition	cell number change	Potency	outcome
O=C(COC(=O)c1cc(S(=O)(=O)N2CCOCC2)ccc1O)NCC1CCCO1 (configuration not stated)	19.7% (inactive)	-22.6%		
COc1cccc(/C=C2\SC(=S)N(CCCC(=O)N3CCCCC3CCO)C2=O)c1 (configuration not stated)				inactive
CCn1cc(CNC(=O)/C=C/c2ccc([N+](=O)[O-])cc2)cn1	-8.69% (inactive)	-8.84%		
COCCN(C(=O)CCC(=O)Nc1cc(C)on1)C(C(=O)NC1CCCC1)c1ccccc1C (configuration not stated)		7.81%		inactive
CN(C)S(=O)(=O)c1ccc(N2CCCC2)c(C(=O)Nc2ccccc2F)c1	14.2% (inactive)	25.2%		
COc1cc(NC(C)=O)ccc1NC(=O)c1cc2ccccc2o1		11.3%		inactive
COC(=O)COc1ccc(NC(=O)Cn2nc(-c3ccccc3)c3ccccc3c2=O)cc1	-8.81% (inactive)	0.0736%		
N/C(=N\OC(=O)c1cccc2ccccc12)c1ccc(Br)cc1		18.1%	10.3 µM (active)	
CN=C1SC(CC(=O)Nc2ccc(F)cc2F)C(=O)N1/N=C(\C)c1cccc(OCC(=O)O)c1 (configuration not stated)	-8.34% (inactive)	5.65%		
CC(C(=O)NCc1ccc2c(c1)OCO2)N(c1ccccc1)S(C)(=O)=O (configuration not stated)	6.83% (inactive)	7.31%		
Cc1c(CNC(=O)C2CC2)c(-n2cccc2)n(Cc2ccccc2)c1C	12.7% (inactive)	18.9%		
Cc1ccc(NC(=O)c2sc3nc(N4CCOCC4)c4c(c3c2N)CC(C)(C)OC4)cc1				inactive
Cc1ccc(C(C)C)c(OCCCN2CCc3ccccc3C2)c1		-26.9%	14.6 µM (active)	
COc1ccc(Nc2ccc([N+](=O)[O-])cn2)cn1		-5.41%	16.4 µM (active)	
O=C(c1cc(-c2ccc(Cl)cc2)on1)N1CCN(c2ccc(F)cc2)CC1		8.11%	20.6 µM (active)	
CN(C)CCNc1oc(-c2cccc(Cl)c2)nc1C#N				inactive
COc1cccc(CNC(=O)C2(C)Oc3ccccc3NC2=O)c1 (configuration not stated)		10.7%	23.1 µM (active)	
S=C(c1cn(Cc2ccccc2)c2ccccc12)N1CCOCC1	5.71% (inactive)	4.05%		
Cc1oc2c(cc(NS(=O)(=O)c3ccc4c5c(cccc35)C(=O)N4)c3ccccc32)c1C(=O)OC(C)C		10.8%		inactive
Cc1nnc(N/N=C/c2ccco2)n1N	-2.72% (inactive)	-14%		
O=C(CN1CCN(S(=O)(=O)c2ccccc2[N+](=O)[O-])CC1)Nc1ccc(N2CCOCC2)cc1	17.1% (inactive)	26.6%		
CC1CC(=O)Nc2ccccc2N1C(=O)CSc1ncnc2sccc12 (configuration not stated)	6.7% (inactive)	0.129%		
Cc1ccc(CS(=O)(=O)CCC(=O)NCc2ccc(F)cc2)cc1	0.549% (inactive)	22.6%		
